# Source: PubChem BioAssay AID1159580 (chemical genetic matrix, 2015)
# “And” between values parts separate entries of the source, which are not always exact repeats. Equal entries are not always repeated. Out of some 5,500 compounds screened, about 2,000 (36%) were called active. Roughly 18% stayed inconclusive and do not appear here. Rule as the data show it: active = normalized growth mostly below about 0.91 (no sharp cut-off); inconclusive = no clear call, values can overlap the other calls; inactive = mostly above about 0.92. The list shows a part of the results.
# Experiment: chemical genetic growth profiling, strain panel (AID 1159580);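 also: tested at 20 µM; growth read once vehicle control cultures reached saturation at 30 °C; 1 = growth at the plate median or of vehicle wells; lower values mean less growth of the strain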
# Conditions: S. cerevisiae deletion strains, growth OD
smiles,measurement,setting,value
CC/C(=C(\c1ccccc1)c1ccc(OCCN(C)C)cc1)c1ccccc1,normalized growth,"locus YAL013W, strain DEP1, stronger effect = lower value",0.0667 (active)
same,normalized growth,"locus YAL021C, strain ccr4, stronger effect = lower value",0.0669 (active)
same,normalized growth,"locus YAL026C, strain drs2, stronger effect = lower value",0.0635 (active)
same,normalized growth,"locus YAL030W, strain snc1, stronger effect = lower value",0.0686 (active)
same,normalized growth,"locus YAL040C, strain CLN3, stronger effect = lower value",1.04 (inactive)
same,normalized growth,"locus YBL061C, strain skt5, stronger effect = lower value",0.072 (active)
same,normalized growth,"locus YBR009C, strain hhf1, stronger effect = lower value",0.0625 (active)
same,normalized growth,"locus YBR021W, strain FUR4, stronger effect = lower value",0.0845 (active)
same,normalized growth,"locus YBR023C, strain chs3, stronger effect = lower value",0.0749 (active)
same,normalized growth,"locus YBR171W, strain sec66, stronger effect = lower value",0.383 (active)
same,normalized growth,"locus YBR229C, strain ROT2, stronger effect = lower value",0.0463 (active)
same,normalized growth,"locus YBR231C, strain swc5, stronger effect = lower value",0.0729 (active)
same,normalized growth,"locus YBR279W, strain paf1, stronger effect = lower value",0.122 (active)
same,normalized growth,"locus YCL011C, strain gbp2, stronger effect = lower value",0.0716 (active)
same,normalized growth,"locus YCL016C, strain dcc1, stronger effect = lower value",0.122 (active)
same,normalized growth,"locus YCL029C, strain bik1, stronger effect = lower value",0.0615 (active)
same,normalized growth,"locus YCL061C, strain MRC1 (second series), stronger effect = lower value",0.311 (active)
same,normalized growth,"locus YCL069W, strain vba3, stronger effect = lower value",0.0995 (active)
same,normalized growth,"locus YCR088W, strain abp1, stronger effect = lower value",0.0758 (active)
same,normalized growth,"locus YDL005C, strain med2, stronger effect = lower value",0.382 (active)
same,normalized growth,"locus YDL035C, strain GPR1, stronger effect = lower value",0.0496 (active)
same,normalized growth,"locus YDL040C, strain nat1, stronger effect = lower value",0.312 (active)
same,normalized growth,"locus YDL074C, strain BRE1, stronger effect = lower value",0.0746 (active)
same,normalized growth,"locus YDL101C, strain DUN1, stronger effect = lower value",0.0532 (active)
same,normalized growth,"locus YDL134C, strain PPH21, stronger effect = lower value",0.0467 (active)
same,normalized growth,"locus YDL185W, strain tfp1, stronger effect = lower value",0.606 (active)
same,normalized growth,"locus YDL192W, strain arf1, stronger effect = lower value",0.062 (active)
same,normalized growth,"locus YDR001C, strain nth1, stronger effect = lower value",0.0956 (active)
same,normalized growth,"locus YDR069C, strain doa4, stronger effect = lower value",0.068 (active)
same,normalized growth,"locus YDR101C, strain arx1, stronger effect = lower value",0.0613 (active)
same,normalized growth,"locus YDR137W, strain rgp1, stronger effect = lower value",0.461 (active)
same,normalized growth,"locus YDR150W, strain NUM1, stronger effect = lower value",0.0558 (active) and 0.416 (active)
same,normalized growth,"locus YDR159W, strain sac3, stronger effect = lower value",0.0992 (active)
same,normalized growth,"locus YDR162C, strain NBP2, stronger effect = lower value",0.046 (active)
same,normalized growth,"locus YDR195W, strain ref2",0.166 (active)
same,normalized growth,"locus YDR297W, strain sur2, stronger effect = lower value",0.0894 (active)
same,normalized growth,"locus YDR318W, strain mcm21, stronger effect = lower value",0.0655 (active)
same,normalized growth,"locus YDR334W, strain swr1, stronger effect = lower value",0.0759 (active)
same,normalized growth,"locus YDR335W, strain msn5, stronger effect = lower value",0.103 (active)
same,normalized growth,"locus YDR363W, strain ESC2, stronger effect = lower value",0.174 (active)
same,normalized growth,"locus YDR388W, stronger effect = lower value",0.0557 (active)
same,normalized growth,"locus YDR392W, strain spt3, stronger effect = lower value",0.0847 (active)
same,normalized growth,"locus YDR502C, strain sam2, stronger effect = lower value",0.0692 (active)
same,normalized growth,"locus YEL003W, strain gim4, stronger effect = lower value",0.127 (active)
same,normalized growth,"locus YEL037C, strain rad23, stronger effect = lower value",0.093 (active)
same,normalized growth,"locus YEL061C, strain CIN8 (second series), stronger effect = lower value",0.243 (active)
same,normalized growth,"locus YEL061C, strain CIN8, stronger effect = lower value",0.0479 (active)
same,normalized growth,"locus YER002W, strain NOP16, stronger effect = lower value",1.02 (inactive)
same,normalized growth,"locus YER015W, strain faa2, stronger effect = lower value",0.117 (active)
same,normalized growth,"locus YER016W, strain bim1, stronger effect = lower value",0.164 (active)
same,normalized growth,"locus YER110C, stronger effect = lower value",0.072 (active)
same,normalized growth,"locus YER111C, strain swi4, stronger effect = lower value",0.372 (active)
same,normalized growth,"locus YER155C, strain BEM2 (second series), stronger effect = lower value",0.668 (active)
same,normalized growth,"locus YER155C, strain BEM2, stronger effect = lower value",0.0653 (active)
same,normalized growth,"locus YER167W, strain BCK2, stronger effect = lower value",0.05 (active)
same,normalized growth,"locus YFR010W, strain ubp6, stronger effect = lower value",0.0799 (active)
same,normalized growth,"locus YGL078C, strain dbp3, stronger effect = lower value",0.901 (active)
same,normalized growth,"locus YGL086W, strain mad1, stronger effect = lower value",0.0577 (active)
same,normalized growth,"locus YGL167C, strain pmr1, stronger effect = lower value",0.196 (active)
same,normalized growth,"locus YGL173C, strain kem1, stronger effect = lower value",0.168 (active)
same,normalized growth,"locus YGL227W, strain vid30, stronger effect = lower value",0.143 (active)
same,normalized growth,"locus YGL240W, strain doc1, stronger effect = lower value",0.436 (active)
same,normalized growth,"locus YGL248W, strain PDE1, stronger effect = lower value",0.0453 (active)
same,normalized growth,"locus YGL253W, strain hxk2, stronger effect = lower value",0.0687 (active)
same,normalized growth,"locus YGR078C, strain PAC10, stronger effect = lower value",0.0556 (active) and 0.48 (active)
same,normalized growth,"locus YGR135W, strain pre9, stronger effect = lower value",0.0678 (active)
same,normalized growth,"locus YGR229C, strain SMI1, stronger effect = lower value",0.061 (active) and 0.0615 (active)
same,normalized growth,"locus YGR252W, strain gcn5, stronger effect = lower value",0.155 (active)
same,normalized growth,"locus YHR013C, strain ard1, stronger effect = lower value",0.174 (active)
same,normalized growth,"locus YHR027C, strain rpn1, stronger effect = lower value",0.102 (active)
same,normalized growth,"locus YHR030C, strain SLT2, stronger effect = lower value",0.0499 (active) and 0.883 (inactive)
same,normalized growth,"locus YHR079C, strain IRE1 (second series), stronger effect = lower value",0.0574 (active)
same,normalized growth,"locus YHR079C, strain IRE1, stronger effect = lower value",0.883 (inactive)
same,normalized growth,"locus YHR094C, strain hxt1, stronger effect = lower value",0.059 (active)
same,normalized growth,"locus YHR129C, strain ARP1, stronger effect = lower value",0.0531 (active)
same,normalized growth,"locus YHR142W, strain chs7, stronger effect = lower value",0.0883 (active)
same,normalized growth,"locus YHR200W, strain rpn10, stronger effect = lower value",0.0609 (active)
same,normalized growth,"locus YIL066C, strain RNR3, stronger effect = lower value",0.0471 (active)
same,normalized growth,"locus YIL073C, strain SPO22, stronger effect = lower value",0.158 (active)
same,normalized growth,"locus YIL125W, strain kgd1, stronger effect = lower value",0.91 (active)
same,normalized growth,"locus YIR030C, strain dcg1, stronger effect = lower value",0.0575 (active)
same,normalized growth,"locus YJL092W, strain hpr5, stronger effect = lower value",0.0913 (active)
same,normalized growth,"locus YJL095W, strain BCK1 (second series), stronger effect = lower value",0.0594 (active)
same,normalized growth,"locus YJL095W, strain BCK1, stronger effect = lower value",0.0507 (active) and 0.883 (inactive)
same,normalized growth,"locus YJL115W, strain asf1, stronger effect = lower value",0.155 (active)
same,normalized growth,"locus YJL129C, strain trk1, stronger effect = lower value",0.159 (active)
same,normalized growth,"locus YJL134W, strain LCB3, stronger effect = lower value",0.0479 (active)
same,normalized growth,"locus YJL154C, strain vps35, stronger effect = lower value",0.078 (active)
same,normalized growth,"locus YJL164C, strain tpk1, stronger effect = lower value",0.0754 (active)
same,normalized growth,"locus YJL166W, strain qcr8, stronger effect = lower value",0.0964 (active)
same,normalized growth,"locus YJL168C, strain set2, stronger effect = lower value",0.057 (active)
same,normalized growth,"locus YJL187C, strain SWE1 (second series), stronger effect = lower value",0.046 (active)
same,normalized growth,"locus YJR043C, strain POL32, stronger effect = lower value",0.0587 (active)
same,normalized growth,"locus YJR066W, strain TOR1, stronger effect = lower value",0.888 (inactive)
same,normalized growth,"locus YJR075W, strain HOC1, stronger effect = lower value",0.0611 (active) and 0.54 (active)
